# Assay results reported in the supplement of paper PMC11732987, “Enantioselective OTUD7B fragment discovery through chemoproteomics screening and high-throughput optimisation” (Communications Chemistry, 2025).
# A number with no mark means an inactive call.
# How the values were obtained:
# Experiment in all cases: log2 ratio of Biotin-Ahx-Ub-VS probe labelling (fragment/DMSO); higher = less target engagement (more negative = stronger competition), active = hit call of the paper (q ≤ 0.05, log2 ratio ≤ -1)
# Details in all cases: compound concentration: 200 uM; treatment time: 3 h
# [1] = molecular target: T1, USP19 (UniProt O94966)
# T1 sequence (whole entry): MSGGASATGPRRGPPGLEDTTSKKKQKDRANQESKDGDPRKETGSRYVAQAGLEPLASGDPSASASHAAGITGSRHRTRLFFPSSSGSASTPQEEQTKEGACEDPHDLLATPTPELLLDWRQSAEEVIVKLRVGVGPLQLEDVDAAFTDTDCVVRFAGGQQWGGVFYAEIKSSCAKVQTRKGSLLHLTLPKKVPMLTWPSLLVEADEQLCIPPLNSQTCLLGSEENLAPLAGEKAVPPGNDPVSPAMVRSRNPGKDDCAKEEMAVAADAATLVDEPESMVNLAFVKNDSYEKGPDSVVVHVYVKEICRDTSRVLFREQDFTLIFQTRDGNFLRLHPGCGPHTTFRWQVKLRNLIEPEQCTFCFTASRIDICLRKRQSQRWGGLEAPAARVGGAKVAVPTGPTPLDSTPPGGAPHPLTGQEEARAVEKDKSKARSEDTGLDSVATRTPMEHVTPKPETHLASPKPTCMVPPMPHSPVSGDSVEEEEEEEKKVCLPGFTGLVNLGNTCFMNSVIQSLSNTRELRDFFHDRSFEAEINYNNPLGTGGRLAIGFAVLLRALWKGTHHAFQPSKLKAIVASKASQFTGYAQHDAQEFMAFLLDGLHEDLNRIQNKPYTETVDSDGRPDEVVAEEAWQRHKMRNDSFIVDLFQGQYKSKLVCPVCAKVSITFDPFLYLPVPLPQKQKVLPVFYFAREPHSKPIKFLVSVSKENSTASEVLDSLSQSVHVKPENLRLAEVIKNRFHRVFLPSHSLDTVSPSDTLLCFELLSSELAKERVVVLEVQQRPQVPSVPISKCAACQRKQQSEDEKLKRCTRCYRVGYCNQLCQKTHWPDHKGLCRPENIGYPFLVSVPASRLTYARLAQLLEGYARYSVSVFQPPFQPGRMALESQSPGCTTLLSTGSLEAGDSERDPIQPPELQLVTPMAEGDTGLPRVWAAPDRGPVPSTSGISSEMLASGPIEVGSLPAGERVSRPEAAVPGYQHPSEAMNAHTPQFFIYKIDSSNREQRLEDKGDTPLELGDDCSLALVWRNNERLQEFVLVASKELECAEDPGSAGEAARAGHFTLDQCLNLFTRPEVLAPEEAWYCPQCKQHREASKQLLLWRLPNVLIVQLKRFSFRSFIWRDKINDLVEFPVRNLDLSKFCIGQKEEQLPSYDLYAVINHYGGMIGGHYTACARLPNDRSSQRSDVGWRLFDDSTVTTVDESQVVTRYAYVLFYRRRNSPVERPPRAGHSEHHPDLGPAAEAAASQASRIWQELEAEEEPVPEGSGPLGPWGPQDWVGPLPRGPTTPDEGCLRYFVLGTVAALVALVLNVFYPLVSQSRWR
# Method in brief: (§1)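 Labelled DUBs from HEK293T lysate were NeutrAvidin-enriched, digested with LysC and trypsin, and run by diaPASEF LC-MS/MS. Before that, each 495 µg sample in Tris/CHAPS/IGEPAL buffer with protease inhibitors was treated in triplicate with fragment at 200 µM or vehicle for 3 h, then with Biotin-Ahx-Ub-VS at 0.5 µM final for 1 h. Values are average log2 ratios of fragment over vehicle by unpaired t-test, based on global-median-normalised Spectronaut label-free quantities from proteins with ≥2 unique peptides.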
# [2] = molecular target: T2, USP22 (UniProt Q9UPT9)
# T2 sequence (whole entry): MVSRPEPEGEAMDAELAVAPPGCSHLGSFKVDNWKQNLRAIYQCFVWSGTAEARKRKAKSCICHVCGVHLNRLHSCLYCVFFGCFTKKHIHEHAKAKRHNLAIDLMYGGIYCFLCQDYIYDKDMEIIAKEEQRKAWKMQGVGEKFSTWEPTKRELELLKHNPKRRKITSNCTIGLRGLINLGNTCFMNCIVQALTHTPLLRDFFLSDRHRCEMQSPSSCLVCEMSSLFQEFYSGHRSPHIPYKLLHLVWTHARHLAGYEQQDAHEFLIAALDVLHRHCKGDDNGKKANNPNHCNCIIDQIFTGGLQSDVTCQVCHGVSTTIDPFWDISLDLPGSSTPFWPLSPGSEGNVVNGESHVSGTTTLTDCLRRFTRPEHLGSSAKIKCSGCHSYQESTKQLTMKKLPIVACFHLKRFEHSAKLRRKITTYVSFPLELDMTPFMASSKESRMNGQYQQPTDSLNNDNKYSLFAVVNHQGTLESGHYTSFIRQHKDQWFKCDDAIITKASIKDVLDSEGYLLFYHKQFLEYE
# Method in brief: as §1
# [3] = molecular target: USP24 (UniProt Q9UPU5)
# Chain of USP24 (Q9UPU5 whole entry): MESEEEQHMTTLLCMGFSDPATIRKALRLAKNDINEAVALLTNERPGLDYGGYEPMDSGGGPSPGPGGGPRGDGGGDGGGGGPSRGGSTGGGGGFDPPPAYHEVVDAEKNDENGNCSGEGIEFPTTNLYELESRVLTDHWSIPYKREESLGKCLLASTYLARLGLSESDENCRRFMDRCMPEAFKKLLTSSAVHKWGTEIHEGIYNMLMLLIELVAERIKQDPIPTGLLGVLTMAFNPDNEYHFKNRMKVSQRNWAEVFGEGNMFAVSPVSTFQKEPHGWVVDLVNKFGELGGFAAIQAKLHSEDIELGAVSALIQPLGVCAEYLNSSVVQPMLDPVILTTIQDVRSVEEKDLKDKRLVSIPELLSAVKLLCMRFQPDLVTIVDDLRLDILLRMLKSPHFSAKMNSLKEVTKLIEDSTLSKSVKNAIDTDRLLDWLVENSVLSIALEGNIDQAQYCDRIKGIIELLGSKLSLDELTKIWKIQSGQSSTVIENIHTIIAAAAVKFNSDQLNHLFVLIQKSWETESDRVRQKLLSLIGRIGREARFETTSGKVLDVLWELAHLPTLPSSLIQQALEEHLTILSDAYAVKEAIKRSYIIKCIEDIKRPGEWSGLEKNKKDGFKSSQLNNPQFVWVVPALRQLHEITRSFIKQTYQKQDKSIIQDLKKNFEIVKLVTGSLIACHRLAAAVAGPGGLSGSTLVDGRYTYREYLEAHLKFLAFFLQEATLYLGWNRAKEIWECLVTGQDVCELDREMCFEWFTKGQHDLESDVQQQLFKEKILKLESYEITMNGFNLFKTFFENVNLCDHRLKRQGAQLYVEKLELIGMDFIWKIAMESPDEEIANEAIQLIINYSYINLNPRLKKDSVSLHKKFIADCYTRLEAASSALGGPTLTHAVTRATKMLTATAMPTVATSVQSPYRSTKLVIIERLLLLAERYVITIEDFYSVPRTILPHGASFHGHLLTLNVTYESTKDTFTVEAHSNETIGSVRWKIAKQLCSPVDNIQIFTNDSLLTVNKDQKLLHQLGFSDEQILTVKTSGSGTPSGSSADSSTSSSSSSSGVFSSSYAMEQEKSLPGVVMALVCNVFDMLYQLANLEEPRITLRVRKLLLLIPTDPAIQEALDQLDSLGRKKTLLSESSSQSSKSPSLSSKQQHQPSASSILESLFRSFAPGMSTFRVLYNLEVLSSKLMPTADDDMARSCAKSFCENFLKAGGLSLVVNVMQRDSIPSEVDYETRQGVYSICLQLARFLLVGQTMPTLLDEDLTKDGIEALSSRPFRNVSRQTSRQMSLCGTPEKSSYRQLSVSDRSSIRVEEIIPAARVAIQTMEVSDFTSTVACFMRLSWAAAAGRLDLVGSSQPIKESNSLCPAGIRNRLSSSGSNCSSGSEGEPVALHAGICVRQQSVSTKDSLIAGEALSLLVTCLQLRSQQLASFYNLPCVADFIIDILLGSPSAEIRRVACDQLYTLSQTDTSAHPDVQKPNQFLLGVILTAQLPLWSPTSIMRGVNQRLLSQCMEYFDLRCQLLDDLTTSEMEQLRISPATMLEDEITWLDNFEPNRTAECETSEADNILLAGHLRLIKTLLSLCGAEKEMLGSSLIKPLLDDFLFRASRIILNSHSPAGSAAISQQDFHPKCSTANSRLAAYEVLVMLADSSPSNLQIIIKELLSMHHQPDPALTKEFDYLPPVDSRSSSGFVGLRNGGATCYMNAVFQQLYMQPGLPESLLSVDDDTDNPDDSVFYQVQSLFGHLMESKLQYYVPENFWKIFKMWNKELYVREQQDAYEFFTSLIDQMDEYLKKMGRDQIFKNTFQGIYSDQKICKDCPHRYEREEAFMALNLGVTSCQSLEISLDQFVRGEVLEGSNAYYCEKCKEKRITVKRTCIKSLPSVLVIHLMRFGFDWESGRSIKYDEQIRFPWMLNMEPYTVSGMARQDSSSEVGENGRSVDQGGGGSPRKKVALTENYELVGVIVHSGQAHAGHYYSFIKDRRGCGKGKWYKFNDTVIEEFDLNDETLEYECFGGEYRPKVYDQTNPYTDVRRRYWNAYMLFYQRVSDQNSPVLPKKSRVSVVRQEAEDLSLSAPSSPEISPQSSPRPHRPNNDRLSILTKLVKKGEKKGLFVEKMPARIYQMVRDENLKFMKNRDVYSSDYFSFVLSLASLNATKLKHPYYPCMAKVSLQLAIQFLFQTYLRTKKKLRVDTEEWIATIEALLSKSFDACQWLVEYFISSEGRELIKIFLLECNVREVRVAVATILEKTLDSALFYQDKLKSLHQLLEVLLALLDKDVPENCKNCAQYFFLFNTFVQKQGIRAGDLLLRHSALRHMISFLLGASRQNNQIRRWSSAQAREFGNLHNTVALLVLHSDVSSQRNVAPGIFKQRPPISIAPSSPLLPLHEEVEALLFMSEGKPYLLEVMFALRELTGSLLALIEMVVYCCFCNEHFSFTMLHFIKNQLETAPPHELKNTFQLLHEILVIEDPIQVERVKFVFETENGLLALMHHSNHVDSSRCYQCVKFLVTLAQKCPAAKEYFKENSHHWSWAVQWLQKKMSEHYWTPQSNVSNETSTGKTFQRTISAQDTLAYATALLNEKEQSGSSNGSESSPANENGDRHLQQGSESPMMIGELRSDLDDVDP
# Method in brief: as §1
# [4] = molecular target: T3, USP25 (UniProt Q9UHP3)
# T3 sequence (whole entry): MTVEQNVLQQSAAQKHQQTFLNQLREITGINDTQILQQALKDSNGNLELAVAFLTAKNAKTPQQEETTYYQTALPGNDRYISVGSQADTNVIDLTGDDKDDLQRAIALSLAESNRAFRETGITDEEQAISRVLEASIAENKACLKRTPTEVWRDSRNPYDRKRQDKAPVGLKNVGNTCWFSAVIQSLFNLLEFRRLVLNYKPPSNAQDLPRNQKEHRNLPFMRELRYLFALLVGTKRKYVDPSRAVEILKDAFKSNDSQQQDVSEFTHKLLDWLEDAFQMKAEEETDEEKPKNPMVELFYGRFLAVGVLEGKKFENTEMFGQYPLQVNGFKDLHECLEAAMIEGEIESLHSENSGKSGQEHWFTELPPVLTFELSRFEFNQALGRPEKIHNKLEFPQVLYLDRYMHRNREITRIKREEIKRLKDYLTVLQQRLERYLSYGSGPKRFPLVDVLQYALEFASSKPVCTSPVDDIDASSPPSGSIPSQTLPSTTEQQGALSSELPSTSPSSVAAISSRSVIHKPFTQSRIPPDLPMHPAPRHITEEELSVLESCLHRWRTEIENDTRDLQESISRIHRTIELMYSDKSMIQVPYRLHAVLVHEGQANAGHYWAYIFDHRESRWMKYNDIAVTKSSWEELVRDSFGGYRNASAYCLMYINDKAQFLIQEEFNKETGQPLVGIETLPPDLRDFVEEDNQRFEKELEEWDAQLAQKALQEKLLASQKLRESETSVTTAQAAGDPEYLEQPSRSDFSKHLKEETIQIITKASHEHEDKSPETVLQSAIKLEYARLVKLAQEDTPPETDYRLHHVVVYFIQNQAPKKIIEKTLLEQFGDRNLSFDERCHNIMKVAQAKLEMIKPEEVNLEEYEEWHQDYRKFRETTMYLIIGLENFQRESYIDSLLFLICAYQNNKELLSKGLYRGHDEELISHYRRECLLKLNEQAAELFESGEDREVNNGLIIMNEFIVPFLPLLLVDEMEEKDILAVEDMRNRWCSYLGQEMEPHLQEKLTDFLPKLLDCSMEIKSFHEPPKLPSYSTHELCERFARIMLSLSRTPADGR
# Method in brief: as §1
# [5] = molecular target: T4, USP28 (UniProt Q96RU2)
# T4 sequence (whole entry): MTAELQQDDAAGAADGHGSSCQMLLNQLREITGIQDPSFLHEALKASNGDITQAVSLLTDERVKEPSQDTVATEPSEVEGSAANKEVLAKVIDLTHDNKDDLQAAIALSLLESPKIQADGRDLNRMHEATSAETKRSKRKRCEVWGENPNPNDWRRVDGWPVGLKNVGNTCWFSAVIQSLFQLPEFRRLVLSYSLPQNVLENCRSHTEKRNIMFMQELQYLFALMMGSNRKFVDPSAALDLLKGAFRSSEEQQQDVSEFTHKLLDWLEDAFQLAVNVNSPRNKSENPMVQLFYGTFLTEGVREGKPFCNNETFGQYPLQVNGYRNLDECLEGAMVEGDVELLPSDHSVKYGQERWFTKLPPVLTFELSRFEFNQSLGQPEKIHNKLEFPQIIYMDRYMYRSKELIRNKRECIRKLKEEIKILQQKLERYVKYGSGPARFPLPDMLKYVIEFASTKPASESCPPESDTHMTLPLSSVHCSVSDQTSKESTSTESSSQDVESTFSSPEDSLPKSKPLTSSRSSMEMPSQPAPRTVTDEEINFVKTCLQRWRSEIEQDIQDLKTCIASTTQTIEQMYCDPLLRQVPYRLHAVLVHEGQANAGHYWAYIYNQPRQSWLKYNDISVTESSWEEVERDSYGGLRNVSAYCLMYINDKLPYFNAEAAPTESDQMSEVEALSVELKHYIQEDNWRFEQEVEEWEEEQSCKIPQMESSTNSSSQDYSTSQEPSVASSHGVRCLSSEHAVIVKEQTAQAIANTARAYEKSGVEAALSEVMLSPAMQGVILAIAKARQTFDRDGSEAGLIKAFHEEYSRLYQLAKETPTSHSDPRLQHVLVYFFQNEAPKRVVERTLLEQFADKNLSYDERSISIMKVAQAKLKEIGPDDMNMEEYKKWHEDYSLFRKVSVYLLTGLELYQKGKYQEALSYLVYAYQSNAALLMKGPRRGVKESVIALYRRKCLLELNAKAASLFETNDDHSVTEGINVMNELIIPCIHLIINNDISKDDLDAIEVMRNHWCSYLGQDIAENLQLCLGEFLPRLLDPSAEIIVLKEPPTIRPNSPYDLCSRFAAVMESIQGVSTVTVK
# Method in brief: as §1
structure (smiles),measurement,setting,value
N#Cc1ccccc1N1CCN(C(=O)CCl)CC1,log2 ratio of Biotin-Ahx-Ub-VS probe labelling,[1],-0.813
same,log2 ratio of Biotin-Ahx-Ub-VS probe labelling,[2],0.0569
same,log2 ratio of Biotin-Ahx-Ub-VS probe labelling,[3],-1.15 (active)
same,log2 ratio of Biotin-Ahx-Ub-VS probe labelling,[4],-0.657
same,log2 ratio of Biotin-Ahx-Ub-VS probe labelling,[5],-1.05
